Measured values taken from the OligoGym collection.

These sequences were tested against COG2 (assay: pooled miR-30 sensor sort-seq; sequence = guide strand). Conditions: shRNA.
Note: reference of the scale not given here.

Sequence	sensor-assay potency score (higher = more potent)
TTGAACAGCATGAAACTGTAAC	-0.748
TTTCTCATGAAATGCATCGGGA	-0.465
TTGTTTGAGCTTATCCTTGTGT	0.0501
TTTAATACATCTGACACGGTTT	-0.235
TTGACAAACACAGAGTATCGTG	-0.356
ATCGACATCGAAATCTTCCTTC	0.744
TTCCACTTCTTATTGAAGCTGT	0.407
TTGTCGTCGTCGCTCATGCCAC	-1.52

These sequences were tested against COL16A1 in the same assay as above. Conditions: shRNA.

Sequence	sensor-assay potency score (higher = more potent)
TGTAGTAAGCCATTCTCTCATC	-0.613
ATGCAGGACACAAAGTCGCCAT	-0.876
TTTTAATGATCTCTTGTCTGAT	-0.328
AAGTGTGACATTGCTGTCCCGG	-0.502
ATCTCTTGTCTGATGAACCTCT	-0.329
TTGAAACAGATACCACGTCTTC	-0.641
TTCTCTGCCAATCTGACCAGGG	-0.174
TGGTTTGCCACAGTCACCCTTA	-0.19
TCTTGTCTGATGAACCTCTTGA	0.162
TTGCGGATCTTCTTGATGGCAG	-0.676
TTGAAGGCCAGGCAATCCGGGG	-1.21
TGAACCTCTTGATTTCATCATA	-1.14
TTGGTAAGGATCCCAGTTCTGC	-0.831
TTAATGATCTCTTGTCTGATGA	-0.576
TTGAACTCCTGGTAGACCGGGT	0.285
TTGACTTCCAGGGATATCTGTG	-0.154
TAGACCTTGCCTTCAGACTGTG	0.244
TTTAATGATCTCTTGTCTGATG	-0.368
TTCCAATTTGAGTCCTTCCTGC	0.311
TCGAACACAGTCATTGCCCCGT	-0.664
TTTCTTCAGCAGTAGTGTCAGC	-0.871
ATTTTAATGATCTCTTGTCTGA	-0.577
TTGTCTGATGAACCTCTTGATT	-1.11

What follows are sequences tested against COL20A1 in the same assay as above. Conditions: shRNA.

Sequence	sensor-assay potency score (higher = more potent)
TTGAAGAGCGTGAAGGTCGGGG	0.169
TAGACGTCACTGACCCGTCTTG	-0.759
TCGAACTTTGACACGTGTGAGG	-1.19
TTGGTGTGAAGGCAACTTGGGG	-0.796
AGCAGTGTGCACATCGTCCTGG	-0.7
TCAATCACAAACTCCCTCCGAG	0.439
TAGACAAGCACGCCAGACGGGG	-1.06
TAGGTCAGGGACTTCTTCCCGG	-0.568
TAGAGCCTGACCTTGGAGCGGC	-0.375
